Results reported in the supplement of paper PMC3334620.
Over roughly 33,000 sequences, “E-score (-0.5 to 0.5)” has its median near -0.012; the highest 2% begin near 0.27. Shown is part of a subset that was picked to be rich in the highest values.

Target: T1, Vhr1 (UniProt P40522)
T1 sequence: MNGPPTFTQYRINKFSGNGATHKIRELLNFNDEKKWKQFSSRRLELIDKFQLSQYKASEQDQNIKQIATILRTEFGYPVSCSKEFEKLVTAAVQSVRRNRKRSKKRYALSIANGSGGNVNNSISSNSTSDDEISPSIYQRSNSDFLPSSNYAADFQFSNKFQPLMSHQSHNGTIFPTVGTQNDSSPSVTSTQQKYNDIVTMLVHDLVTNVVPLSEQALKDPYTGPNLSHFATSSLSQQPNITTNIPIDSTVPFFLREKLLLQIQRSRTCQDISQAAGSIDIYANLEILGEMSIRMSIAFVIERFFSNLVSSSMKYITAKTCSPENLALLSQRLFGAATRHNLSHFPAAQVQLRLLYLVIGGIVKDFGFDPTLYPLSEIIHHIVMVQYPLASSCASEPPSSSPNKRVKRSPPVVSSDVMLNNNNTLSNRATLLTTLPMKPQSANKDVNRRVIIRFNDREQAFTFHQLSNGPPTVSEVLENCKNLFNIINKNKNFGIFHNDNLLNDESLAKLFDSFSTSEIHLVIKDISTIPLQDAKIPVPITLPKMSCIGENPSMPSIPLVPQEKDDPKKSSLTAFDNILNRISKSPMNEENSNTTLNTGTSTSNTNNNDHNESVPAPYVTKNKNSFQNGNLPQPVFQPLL
Assay: PBM E-score (8-mer binding enrichment) (E-score (-0.5 to 0.5)); higher = stronger / more preferred TF binding
Settings: protein concentration: 200 nM; construct: GST-full length
Protocol: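 Universal 'all 10-mer' protein binding microarrays (Agilent AMADID 015681) probed with GST-tagged S. cerevisiae TFs (full-length or DBD) made by in vitro transcription/translation (PURExpress), about 100-200 nM. Bound TF was detected with fluorescent anti-GST. Each ungapped 8-mer (which stands for itself and its reverse complement) is scored by the PBM enrichment score (E-score), a modified Wilcoxon-Mann-Whitney statistic from -0.5 to +0.5, computed with the Universal PBM Analysis Suite. Scale: above 0.35 generally sequence-specific binding.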

Row | Sequence | PBM E-score
1 | GAGATTTA | -0.176
2 | TCAAGCGA | -0.0594
3 | ATCGTGAC | 0.113
4 | GTCACTCA | 0.325
5 | CAGAGTCA | 0.344
6 | CGACTCTA | 0.225
7 | CATTAGGA | -0.0276
8 | AGGAATCA | 0.28
9 | CCCAACTC | 0.134
10 | GGTCGACC | 0.32
11 | GGCTCTAA | -0.0817
12 | AGAAGCGA | -0.0198
13 | AAGCTCCG | -0.173
14 | CAACATGA | 0.3
15 | GCGCCCCA | -0.131
16 | CGGATTCA | 0.0469
17 | ATGGTATG | 0.00124
18 | CGTCATCC | 0.0455
19 | AAGATTCG | 0.0242
20 | ATGATTGG | 0.178
21 | ATAAGGGA | -0.137
22 | ATCCCCGC | 0.129
23 | CCACTCAA | 0.133
24 | AATCAGGG | 0.133
25 | ACTCACGC | 0.366

Row | Sequence | PBM E-score
26 | CTGAGTGC | 0.0204
27 | ACAGTACT | 0.0536
28 | AAAGCGTA | -0.183
29 | AGGATGAG | 0.225
30 | ACGGGAGG | -0.13
31 | ACAAGTGA | -0.154
32 | TGGTCACA | 0.035
33 | CCGTCACC | -0.114
34 | AATCACAA | 0.187
35 | AACTGCTG | -0.0272
36 | GCATTGAA | -0.0212
37 | ATCTGTTA | -0.0428
38 | ATAGGCCG | -0.229
39 | GCTGATGA | 0.185
40 | GTTTGAAA | -0.0935
41 | CGGATTGA | 0.132
42 | TAGTTAAA | 0.0419
43 | TCGAGTCA | 0.399
44 | ACCTGACG | -0.0943
45 | CCCTTCTA | -0.218
46 | CCTAAGCA | -0.108
47 | CCCCATGC | -0.0398
48 | ATTAGTTA | 0.143
49 | ACAGTCAA | 0.0811
50 | ACTGGTGG | 0.0234

Row | Sequence | PBM E-score
51 | CATCGATC | 0.016
52 | CTAGAGGC | -0.341
53 | CAGTCATA | 0.291
54 | CTAGTATA | 0.0509
55 | GACAGACC | -0.067
56 | GACTACCA | 0.306
57 | ATCTAAAA | 0.0219
58 | CCTCCCCA | 0.28
59 | CACGACTC | 0.378
60 | GATTGGCA | -0.056
61 | CCTTGAGA | -0.0758
62 | AACCACCT | 0.0827
63 | CTCCAATC | 0.0374
64 | CCTCATGC | 0.0272
65 | CAACCATC | 0.0512
66 | CACACAAA | 0.124
67 | GAAGAAAA | -0.221
68 | ACTGAGCC | 0.219
69 | ATATATCC | 0.273
70 | CATAGTCA | 0.37
71 | ATTCGAGC | -0.0346
72 | ACCGCGCG | 0.336
73 | TAGAGTCA | 0.355
74 | GAGCGACC | -0.162
75 | AGCACTGG | -0.0591

Row | Sequence | PBM E-score
76 | GCTAGCCA | -0.17
77 | AGACTGTG | -0.0209
78 | GATCATGC | 0.0952
79 | ACAATCGT | 0.0768
80 | CCGGACTA | 0.108
81 | GACTCGCA | 0.319
82 | ATTAACTG | 0.224
83 | AGTCACTA | 0.366
84 | AGGTGACA | 0.0488
85 | GGAAGTCC | -0.212
86 | CATGGAGG | -0.101
87 | GGTGCTGA | 0.042
88 | CATGACGA | 0.22
89 | AACCAGAC | -0.00075
90 | CAACCTTC | -0.171
91 | AAAGGTTA | -0.357
92 | CTGGCTCA | 0.28
93 | CCATGCGA | 0.0318
94 | GGTCATAC | 0.0467
95 | CCGTCATC | -0.0774
96 | ATGAATCC | 0.0842
97 | ACCACAAC | 0.258
98 | CAGTCGGA | 0.0502
99 | GAGTCAAA | 0.312
100 | AACGAGTT | -0.117

Row | Sequence | PBM E-score
101 | AGTGTACG | 0.163
102 | ACCCGCGC | 0.342
103 | ACCCGCCC | 0.428
104 | CTGGCTGA | 0.143
105 | ACACGGAT | 0.287
106 | ATGAGTAG | 0.189
107 | AGCCACAT | 0.22
108 | CAAGTCAA | -0.0643
109 | CACTAACA | 0.177
110 | CAGTCACG | 0.365
111 | GCATCATA | 0.136
112 | TACGGCGA | 0.0569
113 | ACTATCTA | 0.184
114 | AATAGCAC | -0.026
115 | CAAACAGG | 0.0517
116 | AGAATCAG | 0.283
117 | CAGAGTCC | 0.0441
118 | AAGAAAGT | -0.0406
119 | AAGTCAAT | 0.0223
120 | CGTCGACG | 0.161
121 | ACGACTCT | 0.261
122 | ATACATAT | 0.367
123 | ACAATCAC | 0.275
124 | CTGGTAAC | 0.0684
125 | CTTAAGCC | -0.234

Row | Sequence | PBM E-score
126 | AATATATT | 0.284
127 | ACGACCTA | 0.143
128 | GCGCGAAC | 0.0578
129 | CAACCGCA | 0.0762
130 | CGGCAGCA | -0.0628
131 | GCACTACC | -0.0106
132 | ACATGAGG | -0.0901
133 | GTTGATAA | 0.109
134 | CATACCCC | 0.105
135 | AACCCACC | 0.313
136 | AATAGTCG | 0.148
137 | AAGCACTA | -0.0763
138 | ATGTATCA | 0.267
139 | GGGAATCA | 0.307
140 | GCACCTCC | -0.136
141 | ACCAACAG | 0.046
142 | CAGTCAGG | 0.175
143 | CAGTATCC | 0.124
144 | AATCATAC | 0.4
145 | CGCTCCCC | -0.16
146 | ATAGTCAA | 0.165
147 | AGCGGGGA | -0.0182
148 | AACGAATC | 0.125
149 | GTTTGTGA | -0.0971
150 | CGTTTCAG | -0.0522

Row | Sequence | PBM E-score
151 | GCTCAGTA | -0.0102
152 | AGTCTGAC | 0.148
153 | AGAGTCAA | 0.112
154 | ATATATAC | 0.285
155 | CGTGACGA | 0.00499
156 | CCCTATCC | -0.0379
157 | TAGTCGAA | 0.0212
158 | CTAGGTTC | -0.0959
159 | GCGAGTCC | 0.22
160 | ACCGGACT | -0.0358
161 | CCAGCGAG | 0.181
162 | CCGACTGC | 0.126
163 | ACTATGAG | 0.181
164 | CGGACTCA | 0.381
165 | CCCTCTAC | -0.113
166 | ATGATTGA | 0.344
167 | ACTAGGCT | 0.154
168 | GGCAGACA | -0.0678
169 | ACGGGTGA | 0.117
170 | AGAAAATA | -0.0162
171 | ATGTGTGA | 0.29
172 | ACTGATTA | 0.147
173 | AGGACTCC | 0.129
174 | ACGACTCA | 0.445
175 | CATGTATA | 0.28

Row | Sequence | PBM E-score
176 | CATTCAGC | -0.161
177 | CTCTGGAC | 0.0126
178 | ACAGGCGC | -0.173
179 | ATGACTAG | 0.369
180 | GCAAAATA | 0.00706
181 | CTGGGTAC | 0.196
182 | GTCATCGA | 0.205
183 | CAGACTCC | -0.0111
184 | CCCCGCCA | 0.398
185 | AATCAGTG | 0.0903
186 | GTGATTCA | 0.408
187 | AATTGAGG | -0.233
188 | CGAATCAG | 0.344
189 | AACGGTCC | -0.263
190 | GCTGGCGA | -0.0575
191 | CTACCTGC | -0.0175
192 | CTACTTCC | -0.0528
193 | GCGACTCC | 0.414
194 | CCCCACTC | 0.128
195 | ATACTCAC | 0.17
196 | CCAATCAC | 0.179
197 | AGCGCGCG | 0.0844
198 | ACTATGTC | 0.091
199 | GACCAGAC | -0.141
200 | ACGAGTAG | 0.0242

Row | Sequence | PBM E-score
201 | ACCGCGGT | 0.0486
202 | GGTCACTA | -0.0218
203 | CCGTTACG | -0.0486
204 | TCCATGAA | 0.123
205 | CCCGCCGA | 0.00185
206 | CTGATTGC | 0.035
207 | CATCATAC | 0.216
208 | CACGAGTG | -0.0364
209 | GGTGCAAC | -0.183
210 | AGCCATTC | -0.00524
211 | GGCTGGTA | 0.0349
212 | CGGGAGTC | 0.386
213 | ATCCAATA | 0.135
214 | AAGTCGAC | 0.17
215 | CCTATTAG | -0.167
216 | CGATAGGA | 0.129
217 | CTGCACAA | -0.0636
218 | CCGAGTAG | 0.1
219 | ACTCGCGG | 0.209
